The record followed here is ChEMBL document CHEMBL1961873, “Compounds: GSK PKIS; Assays: Nanosyn kinase panel” (2012).

Experiment [1] has as its target T1, Tyrosine-protein kinase receptor TYRO3 (Homo sapiens) (UniProt Q06418).
T1 sequence (whole entry): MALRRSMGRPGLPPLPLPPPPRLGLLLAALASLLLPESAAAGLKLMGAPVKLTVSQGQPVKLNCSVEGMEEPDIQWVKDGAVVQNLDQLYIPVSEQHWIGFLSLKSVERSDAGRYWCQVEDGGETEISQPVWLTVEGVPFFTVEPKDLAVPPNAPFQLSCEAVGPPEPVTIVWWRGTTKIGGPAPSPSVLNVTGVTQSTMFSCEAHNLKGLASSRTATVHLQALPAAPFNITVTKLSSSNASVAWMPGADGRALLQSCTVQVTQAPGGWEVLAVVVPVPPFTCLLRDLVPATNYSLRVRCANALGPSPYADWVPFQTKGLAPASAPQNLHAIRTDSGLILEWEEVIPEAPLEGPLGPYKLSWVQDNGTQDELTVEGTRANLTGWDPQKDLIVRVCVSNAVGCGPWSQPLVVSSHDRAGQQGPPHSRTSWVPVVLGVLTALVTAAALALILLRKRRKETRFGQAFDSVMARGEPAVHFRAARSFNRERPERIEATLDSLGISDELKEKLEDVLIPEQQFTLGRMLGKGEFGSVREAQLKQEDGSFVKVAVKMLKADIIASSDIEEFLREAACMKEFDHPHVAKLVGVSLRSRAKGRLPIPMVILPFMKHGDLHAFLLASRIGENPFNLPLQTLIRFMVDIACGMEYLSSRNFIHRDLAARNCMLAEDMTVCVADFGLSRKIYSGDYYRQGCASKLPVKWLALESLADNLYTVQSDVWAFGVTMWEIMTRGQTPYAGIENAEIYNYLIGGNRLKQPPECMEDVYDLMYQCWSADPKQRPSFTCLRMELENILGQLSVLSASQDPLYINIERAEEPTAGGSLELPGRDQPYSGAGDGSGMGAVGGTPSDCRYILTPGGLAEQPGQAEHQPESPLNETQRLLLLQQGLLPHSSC
The following applies: at 1 µM.

The target in experiment [2] is Tyrosine-protein kinase Yes (Homo sapiens) (UniProt P07947). The following applies: at 0.1 µM.
Sequence of Tyrosine-protein kinase Yes (Homo sapiens) (P07947 2-543 limits assumed): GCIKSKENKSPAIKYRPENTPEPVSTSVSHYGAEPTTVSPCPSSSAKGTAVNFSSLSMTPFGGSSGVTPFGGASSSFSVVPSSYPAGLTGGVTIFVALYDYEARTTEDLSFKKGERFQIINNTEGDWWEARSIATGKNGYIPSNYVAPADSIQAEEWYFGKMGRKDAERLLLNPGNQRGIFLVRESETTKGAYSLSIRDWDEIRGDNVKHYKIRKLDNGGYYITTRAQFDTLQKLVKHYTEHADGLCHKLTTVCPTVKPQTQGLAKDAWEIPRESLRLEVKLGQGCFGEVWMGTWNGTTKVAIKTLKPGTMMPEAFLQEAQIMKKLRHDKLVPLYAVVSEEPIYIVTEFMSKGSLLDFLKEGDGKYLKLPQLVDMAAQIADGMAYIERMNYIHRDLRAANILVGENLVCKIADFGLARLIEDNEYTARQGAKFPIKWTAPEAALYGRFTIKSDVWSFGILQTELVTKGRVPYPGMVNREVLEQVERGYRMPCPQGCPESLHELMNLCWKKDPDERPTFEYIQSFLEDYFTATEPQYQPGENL
Experiment [3] shares this target. The following applies: at 1 µM.
Experiment [4] addresses T2, Tyrosine-protein kinase ZAP-70 (Homo sapiens) (UniProt P43403).
T2 sequence (whole entry): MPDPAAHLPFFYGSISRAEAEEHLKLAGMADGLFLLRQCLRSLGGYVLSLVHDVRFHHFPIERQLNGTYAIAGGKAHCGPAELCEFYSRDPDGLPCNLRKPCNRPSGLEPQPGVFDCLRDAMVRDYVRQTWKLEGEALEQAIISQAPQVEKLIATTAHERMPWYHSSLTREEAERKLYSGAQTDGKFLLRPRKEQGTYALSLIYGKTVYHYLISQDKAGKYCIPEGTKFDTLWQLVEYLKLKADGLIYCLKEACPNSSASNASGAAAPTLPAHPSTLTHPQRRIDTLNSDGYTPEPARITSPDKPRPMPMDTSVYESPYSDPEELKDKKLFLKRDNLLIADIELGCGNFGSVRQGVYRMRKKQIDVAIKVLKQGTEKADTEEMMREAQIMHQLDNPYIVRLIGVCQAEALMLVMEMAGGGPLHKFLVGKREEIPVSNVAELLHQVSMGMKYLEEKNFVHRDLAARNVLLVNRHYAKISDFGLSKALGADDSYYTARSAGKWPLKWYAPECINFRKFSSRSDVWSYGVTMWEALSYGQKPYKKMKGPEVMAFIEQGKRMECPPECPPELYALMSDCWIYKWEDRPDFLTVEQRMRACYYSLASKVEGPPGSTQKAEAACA
The note with it: at 0.1 µM.

Experiment [5] has as its target T2, Tyrosine-protein kinase ZAP-70 (Homo sapiens). The following applies: at 1 µM.
For experiment [6], the target named is Serine/threonine-protein kinase B-raf (Homo sapiens) (UniProt P15056). The note with it: at 0.1 µM.
Sequence of Serine/threonine-protein kinase B-raf (Homo sapiens) (P15056 whole entry): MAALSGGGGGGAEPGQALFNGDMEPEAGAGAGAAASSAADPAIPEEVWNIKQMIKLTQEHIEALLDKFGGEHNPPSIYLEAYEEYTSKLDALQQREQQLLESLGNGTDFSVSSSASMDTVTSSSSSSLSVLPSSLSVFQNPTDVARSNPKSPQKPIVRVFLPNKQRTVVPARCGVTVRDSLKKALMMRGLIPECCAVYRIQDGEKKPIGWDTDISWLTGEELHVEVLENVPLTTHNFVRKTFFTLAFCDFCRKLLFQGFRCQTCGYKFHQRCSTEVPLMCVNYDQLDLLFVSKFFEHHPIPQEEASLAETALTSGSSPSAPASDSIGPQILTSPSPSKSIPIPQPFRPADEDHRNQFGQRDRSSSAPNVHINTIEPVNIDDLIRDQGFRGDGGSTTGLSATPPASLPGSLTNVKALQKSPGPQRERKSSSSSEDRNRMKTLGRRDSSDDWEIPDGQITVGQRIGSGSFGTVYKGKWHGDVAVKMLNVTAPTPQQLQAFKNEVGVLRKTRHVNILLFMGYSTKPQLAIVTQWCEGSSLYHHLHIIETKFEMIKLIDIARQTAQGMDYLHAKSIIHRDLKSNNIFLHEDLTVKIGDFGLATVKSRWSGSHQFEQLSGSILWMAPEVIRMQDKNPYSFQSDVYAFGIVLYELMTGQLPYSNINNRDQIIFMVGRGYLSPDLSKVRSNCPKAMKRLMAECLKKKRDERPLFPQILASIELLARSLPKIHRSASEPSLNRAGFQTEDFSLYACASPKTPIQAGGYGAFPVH
Experiment [7] has the same target. The note with it: at 1 µM.
Experiment [8] has as its system Serine/threonine-protein kinase B-raf (Homo sapiens), P15056 [V600E]. The following applies: at 0.1 µM.
Experiment [9] has the same test system. The following applies: at 1 µM.
Experiment [10] addresses RAF proto-oncogene serine/threonine-protein kinase (Homo sapiens) (UniProt P04049). The following applies: at 0.1 µM.
Experiment [11] has the same target. The note with it: at 1 µM.
The target of experiment [12] is T3, Interleukin-1 receptor-associated kinase 4 (Homo sapiens) (UniProt Q9NWZ3).
T3 sequence (whole entry): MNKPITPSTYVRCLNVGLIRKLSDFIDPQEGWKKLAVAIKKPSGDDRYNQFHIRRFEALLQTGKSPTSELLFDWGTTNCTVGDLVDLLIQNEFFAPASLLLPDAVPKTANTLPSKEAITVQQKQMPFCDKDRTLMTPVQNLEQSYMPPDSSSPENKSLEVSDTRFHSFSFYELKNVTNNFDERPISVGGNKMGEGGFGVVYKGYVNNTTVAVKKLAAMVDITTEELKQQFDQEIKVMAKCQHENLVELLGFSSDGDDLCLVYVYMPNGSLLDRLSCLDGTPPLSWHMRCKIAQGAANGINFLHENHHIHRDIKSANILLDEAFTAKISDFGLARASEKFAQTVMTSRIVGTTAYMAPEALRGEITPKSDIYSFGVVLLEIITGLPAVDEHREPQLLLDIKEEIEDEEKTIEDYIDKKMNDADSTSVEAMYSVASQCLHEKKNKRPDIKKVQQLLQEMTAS
The following applies: at 0.1 µM.

The target of experiment [13] is T3, Interleukin-1 receptor-associated kinase 4 (Homo sapiens). The note with it: at 1 µM.
Experiment [14] has as its target Leucine-rich repeat serine/threonine-protein kinase 2 (Homo sapiens) (UniProt Q5S007). The following applies: at 0.1 µM.
Experiment [15] has the same target. The note with it: at 1 µM.
The subject of experiment [16] is Leucine-rich repeat serine/threonine-protein kinase 2 (Homo sapiens), Q5S007 [G2019S]. The note with it: at 0.1 µM.
Experiment [17] has the same test system. The following applies: at 1 µM.

Sequence of Serine/threonine-protein kinase B-raf (Homo sapiens), P15056 [V600E] (P15056 whole entry V600E): as the sequence (P15056 whole entry) above, with V600E counted along it
Sequence of Leucine-rich repeat serine/threonine-protein kinase 2 (Homo sapiens), Q5S007 [G2019S] (Q5S007 whole entry G2019S): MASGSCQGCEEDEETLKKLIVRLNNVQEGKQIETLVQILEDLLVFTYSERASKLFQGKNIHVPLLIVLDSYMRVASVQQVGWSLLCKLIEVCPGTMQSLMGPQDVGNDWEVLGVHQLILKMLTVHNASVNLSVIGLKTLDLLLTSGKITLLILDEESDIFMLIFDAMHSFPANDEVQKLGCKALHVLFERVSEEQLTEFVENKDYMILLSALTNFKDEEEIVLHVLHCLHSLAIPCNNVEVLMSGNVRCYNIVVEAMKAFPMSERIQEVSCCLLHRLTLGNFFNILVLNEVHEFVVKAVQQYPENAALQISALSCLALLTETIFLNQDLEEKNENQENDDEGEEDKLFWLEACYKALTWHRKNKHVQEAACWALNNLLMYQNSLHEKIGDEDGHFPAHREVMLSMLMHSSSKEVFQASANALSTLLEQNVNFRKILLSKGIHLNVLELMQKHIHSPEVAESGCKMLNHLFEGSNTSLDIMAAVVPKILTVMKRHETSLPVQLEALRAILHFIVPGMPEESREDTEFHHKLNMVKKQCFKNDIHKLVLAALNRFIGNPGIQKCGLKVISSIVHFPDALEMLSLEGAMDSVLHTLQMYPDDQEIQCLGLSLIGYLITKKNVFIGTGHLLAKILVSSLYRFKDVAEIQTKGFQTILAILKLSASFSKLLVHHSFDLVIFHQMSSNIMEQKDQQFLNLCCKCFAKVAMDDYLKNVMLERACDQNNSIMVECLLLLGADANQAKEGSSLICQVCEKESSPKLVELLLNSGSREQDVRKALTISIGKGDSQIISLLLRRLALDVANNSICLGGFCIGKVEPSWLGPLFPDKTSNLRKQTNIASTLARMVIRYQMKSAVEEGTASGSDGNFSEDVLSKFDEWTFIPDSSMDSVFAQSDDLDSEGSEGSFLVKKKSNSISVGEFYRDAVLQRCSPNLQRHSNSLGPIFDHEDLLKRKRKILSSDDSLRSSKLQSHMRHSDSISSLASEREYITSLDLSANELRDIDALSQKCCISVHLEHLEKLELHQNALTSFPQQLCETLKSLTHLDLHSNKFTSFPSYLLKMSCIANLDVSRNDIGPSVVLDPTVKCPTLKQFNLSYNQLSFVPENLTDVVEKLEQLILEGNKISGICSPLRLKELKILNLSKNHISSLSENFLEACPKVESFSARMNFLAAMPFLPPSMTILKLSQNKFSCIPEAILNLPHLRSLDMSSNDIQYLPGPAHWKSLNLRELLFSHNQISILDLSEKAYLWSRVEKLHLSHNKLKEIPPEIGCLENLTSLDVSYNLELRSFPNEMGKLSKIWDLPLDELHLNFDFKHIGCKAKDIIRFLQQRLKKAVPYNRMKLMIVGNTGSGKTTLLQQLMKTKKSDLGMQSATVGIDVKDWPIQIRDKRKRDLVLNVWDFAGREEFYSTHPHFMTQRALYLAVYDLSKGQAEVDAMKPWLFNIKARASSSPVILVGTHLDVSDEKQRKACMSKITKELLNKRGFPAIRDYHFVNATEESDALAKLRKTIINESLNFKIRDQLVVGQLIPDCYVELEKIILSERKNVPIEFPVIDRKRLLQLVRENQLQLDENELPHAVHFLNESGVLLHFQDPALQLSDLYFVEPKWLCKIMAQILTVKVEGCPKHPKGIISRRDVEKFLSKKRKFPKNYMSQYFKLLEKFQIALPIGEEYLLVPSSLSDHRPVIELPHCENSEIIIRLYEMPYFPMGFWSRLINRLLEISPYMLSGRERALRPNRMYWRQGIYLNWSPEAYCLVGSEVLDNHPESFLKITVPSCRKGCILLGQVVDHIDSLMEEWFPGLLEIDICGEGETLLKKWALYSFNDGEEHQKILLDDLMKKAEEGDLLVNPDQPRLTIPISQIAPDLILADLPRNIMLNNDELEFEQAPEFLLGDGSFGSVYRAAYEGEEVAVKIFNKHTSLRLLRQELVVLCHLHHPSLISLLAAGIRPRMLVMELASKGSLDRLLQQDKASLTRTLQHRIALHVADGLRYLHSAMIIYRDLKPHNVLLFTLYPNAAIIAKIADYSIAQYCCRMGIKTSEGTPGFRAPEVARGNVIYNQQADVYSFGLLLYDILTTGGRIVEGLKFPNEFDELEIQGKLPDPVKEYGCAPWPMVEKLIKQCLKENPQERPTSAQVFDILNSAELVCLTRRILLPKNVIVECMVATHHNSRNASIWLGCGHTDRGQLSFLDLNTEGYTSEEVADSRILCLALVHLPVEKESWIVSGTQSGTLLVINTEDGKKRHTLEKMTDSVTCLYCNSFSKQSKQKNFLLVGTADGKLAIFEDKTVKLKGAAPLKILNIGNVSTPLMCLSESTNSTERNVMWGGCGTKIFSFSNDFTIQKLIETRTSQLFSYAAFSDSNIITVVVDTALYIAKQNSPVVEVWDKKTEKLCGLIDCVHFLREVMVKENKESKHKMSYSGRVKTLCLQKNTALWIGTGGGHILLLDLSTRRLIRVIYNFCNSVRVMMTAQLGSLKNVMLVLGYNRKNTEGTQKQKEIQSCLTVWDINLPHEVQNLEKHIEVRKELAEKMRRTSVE
Sequence of Leucine-rich repeat serine/threonine-protein kinase 2 (Homo sapiens) (Q5S007 whole entry): as the sequence (Q5S007 whole entry G2019S) above, with S2019G counted along it
Sequence of RAF proto-oncogene serine/threonine-protein kinase (Homo sapiens) (P04049 whole entry): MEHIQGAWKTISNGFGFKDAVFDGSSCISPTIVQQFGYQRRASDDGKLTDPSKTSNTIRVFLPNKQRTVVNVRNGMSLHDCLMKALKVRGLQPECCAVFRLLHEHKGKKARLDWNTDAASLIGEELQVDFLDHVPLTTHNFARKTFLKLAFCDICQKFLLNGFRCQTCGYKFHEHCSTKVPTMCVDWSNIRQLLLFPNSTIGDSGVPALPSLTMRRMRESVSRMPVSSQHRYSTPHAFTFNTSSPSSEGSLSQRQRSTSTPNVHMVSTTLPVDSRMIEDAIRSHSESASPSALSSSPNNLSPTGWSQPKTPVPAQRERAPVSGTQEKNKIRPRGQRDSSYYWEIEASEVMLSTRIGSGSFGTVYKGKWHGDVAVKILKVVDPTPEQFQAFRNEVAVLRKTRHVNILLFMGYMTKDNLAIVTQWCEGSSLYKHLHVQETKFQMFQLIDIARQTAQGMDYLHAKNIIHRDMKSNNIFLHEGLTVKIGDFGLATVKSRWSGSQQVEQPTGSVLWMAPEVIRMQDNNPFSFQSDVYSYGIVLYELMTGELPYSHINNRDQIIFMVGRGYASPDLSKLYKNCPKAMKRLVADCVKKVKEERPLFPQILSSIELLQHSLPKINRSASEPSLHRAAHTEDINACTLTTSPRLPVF

Consider `CNC(=O)c1sc(-n2cnc3cc(OC)c(OC)cc32)cc1OCc1ccccc1C(F)(F)F`, for which the inhibition – broadly, the change of the read-out against control, counted positive when it falls – in experiment [1] was 3.54%; in experiment [2], 3.33%; in [3], 6.76%; in experiment [4], -0.03%; in experiment [5], -1.04%; in [6] it was 6.42%. In addition, the inhibition is 6.14% in [7]; 4.01% in experiment [8]; 4.66% in experiment [9]; 1.81% in [10]; 0.72% in experiment [11]; 2.12% in [12]. For the same molecule, the inhibition in [13] is 1.97%; in [14], 2.86%; in experiment [15], 9.7%; in [16], 3.5%; in experiment [17], 7.21%.

Regarding `CCOc1ccc2c(-c3ccnc(Nc4cc(OC)cc(C(F)(F)F)c4)n3)cnn2n1`, the inhibition was found to be 4.4% in [1]; 2.04% in experiment [2]; 6.75% in experiment [3]; 0.43% in experiment [4]; 3.29% in experiment [5]; 0.89% in [6]. The inhibition in experiment [7] is 1.03%; in [8], 0.43%; in [9] it was 1.03%; in experiment [10] it was -4.87%; in [11] it was -1.65%; in [12], -3.8%. The inhibition in [13] was determined as 0.63%; in experiment [14], 1.55%; in experiment [15] it was 5.25%; in experiment [16], 3.62%; in experiment [17] it was 12.8%.

Consider `CN(C)CCNC(=O)Nc1ccc(N(C)c2ccnc(Nc3ccc(CS(C)(=O)=O)cc3)n2)cc1`, for which the inhibition in experiment [1] was 5.87%; in experiment [2], 0.55%; in experiment [3], 2.71%; in [4], 1.7%; in [5] it was 1.48%; in [6], 4.53%. The inhibition is 5.12% in [7]; 5.5% in experiment [8]; 6.71% in [9]; -0.51% in [10]; -0.82% in experiment [11]; -4.3% in experiment [12]. The inhibition in [13] amounted to 2.15%; in [14], 4.46%; in experiment [15], 11.5%; in [16], 6.1%; in experiment [17] it was 23%.

`Fc1ccc(Nc2nccc(-c3c(-c4ccc(C(F)(F)F)cc4)nn4ncccc34)n2)cc1F`: the inhibition in [1] is 1.88%; in experiment [2], -0.6%; in experiment [3] it was 1.12%; in experiment [4] it was 2.29%; in [5], 2.38%; in experiment [6] it was 3.42%. In addition, the inhibition in [7] was 6.75%; in experiment [8], 3.45%; in [9], 6.03%; in experiment [10], 4.84%; in experiment [11] it was 1.86%; in experiment [12], -4.78%. Also, the inhibition in [13] was 1.81%; in [14] it was 5.42%; in experiment [15] it was 7.08%; in [16], 5.93%; in [17], 10.4%.

On to `Cc1cc(O)cc(C)c1/C=C/c1cncc(C(N)=O)c1`, for which the inhibition in [1] is 6.32%; in [2], 6.53%; in experiment [3], 32.2%; in experiment [4], 2.11%; in [5], 2.46%; in experiment [6], 4.77%. For the same molecule, the inhibition in [7] was 11.2%; in [8], 3.8%; in experiment [9], 8.78%; in experiment [10] it was -1.23%; in experiment [11], 5.31%; in experiment [12], -1.86%. For the same molecule, the inhibition in experiment [13] amounted to 0.71%; in experiment [14] it was 1.8%; in [15], 6.26%; in [16], 3.18%; in experiment [17] it was 13.3%.

For the molecule `Cc1cc(O)cc(C)c1/C=C/c1cncc(C(=O)OC(C)(C)C)c1`, the inhibition in experiment [1] stood at 4.32%; in experiment [2], 5.5%; in experiment [3], 31.1%; in experiment [4], 1.34%; in experiment [5], 1.02%; in experiment [6], 4.14%. The inhibition in experiment [7] was 7.71%; in experiment [8], 3.83%; in [9] it was 6.09%; in experiment [10] it was 3.1%; in [11] it was -0.4%; in experiment [12], 3.06%. Moreover, the inhibition in [13] came to 1.36%; in experiment [14] it was 6.27%; in [15] it was 9.43%; in experiment [16], 6.75%; in experiment [17] it was 10.9%.

With `CC(C)c1ccc(-c2cc(-c3c[nH]nc3-c3ccccn3)ccn2)cc1`, the inhibition in experiment [1] stood at 2.71%; in experiment [2], 0.42%; in experiment [3], 0.34%; in [4], 1.32%; in experiment [5] it was 1.31%; in experiment [6], 0.6%. In addition, the inhibition in [7] is 3.57%; in experiment [8], 0%; in experiment [9], 3.39%; in experiment [10] it was 1.14%; in experiment [11], 1.4%; in experiment [12] it was 1.27%. For the same molecule, the inhibition stood at 0.36% in [13]; 2.9% in [14]; 4.8% in [15]; 1.2% in experiment [16]; 7.15% in experiment [17].

With `O=C(O[C@H]1CN[C@H](C#Cc2cc3ncnc(Nc4ccc5c(cnn5Cc5ccccc5)c4)c3s2)C1)N1CCOCC1`, the inhibition is 1.4% in experiment [1]; 1.73% in experiment [2]; 23.1% in experiment [3]; -4.53% in experiment [4]; 2.2% in [5]; -0.55% in experiment [6]. In addition, the inhibition was -2.69% in [7]; -0.19% in experiment [8]; -0.28% in [9]; -0.85% in [10]; -1.71% in experiment [11]; -1.41% in experiment [12]. Moreover, the inhibition in experiment [13] is -0.48%; in experiment [14], 1.16%; in experiment [15], 4.4%; in [16], 3.12%; in experiment [17] it was 4.15%.
